Only some compounds are listed: those with a hit (about 7.4% of all), similar ones and a draw of the others.
FLuc counter – inhibits or activates purified firefly luciferase, miR-21 counter-screen; purified FLuc, Km substrates, luminescence inhibition; Potency, µM (series often up to 57.5 µM), without a hit: at the highest dose activity change, negative = inhibition, actives largely listed as inhibitors; 360,000 tested, 6.9% active;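 also: plate controls were vehicle for no effect and reference inhibitor for full effect; nearly all actives have a fitted effect of over 55% in size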
Target sequence (P08659 whole entry, looked up): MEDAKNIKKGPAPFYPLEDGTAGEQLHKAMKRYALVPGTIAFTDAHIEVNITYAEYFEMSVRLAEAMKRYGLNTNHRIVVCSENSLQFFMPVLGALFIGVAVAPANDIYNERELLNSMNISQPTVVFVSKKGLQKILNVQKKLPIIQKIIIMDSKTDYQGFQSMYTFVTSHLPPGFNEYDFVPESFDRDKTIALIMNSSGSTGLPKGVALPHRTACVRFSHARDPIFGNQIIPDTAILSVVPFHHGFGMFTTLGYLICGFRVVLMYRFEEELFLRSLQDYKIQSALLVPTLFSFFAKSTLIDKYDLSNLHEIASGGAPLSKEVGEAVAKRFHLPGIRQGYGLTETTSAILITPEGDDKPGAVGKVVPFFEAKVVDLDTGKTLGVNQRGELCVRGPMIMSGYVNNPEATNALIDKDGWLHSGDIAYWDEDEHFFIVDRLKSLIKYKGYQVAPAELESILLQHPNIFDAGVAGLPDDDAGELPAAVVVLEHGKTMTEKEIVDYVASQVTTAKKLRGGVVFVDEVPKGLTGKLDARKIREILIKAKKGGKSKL
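Purified P. pyralis luciferase (10nM final) with 10uM D-luciferin and 10uM ATP (Km levels) in 50mM Tris acetate pH 7.5, 10mM Mg acetate, 0.01% Tween-20, 0.05% BSA; qHTS 6-point titration, ~60 µM downward; luminescence read.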
Rab9 prom act – Rab9 promoter activation; Huh7 Rab9 promoter-luciferase reporter, luminescence, 24 h; Potency, µM (doses to about 9.22 µM), for inactives: top-dose activation, negative = inhibition, most hits filed as activators; 320,000 tested, 2.8% active; also: % of control where 0% means no effect; nearly all actives have a fitted effect of over 60% in size
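Stable Rab9-luc Huh7, 1500 cells/well, 2 h settle; cmpd in DMSO, 24 h, 37 °C/5% CO2; luciferase reagent 10 min RT; luminescence.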
NPC1 prom act – activators of NPC1 promoter; 320,000 tested, 2.4% active; Huh7 NPC1 promoter luciferase reporter, 24 h; AID 485313; Potency, µM (doses to about 9.22 µM), for inactives: at the highest dose activation, actives largely listed as activators; also: % of control where 0% means no effect; nearly all actives have a fitted effect of over 60% in size
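Stably transfected Huh7 (NPC1 promoter→luciferase), 1500 cells/well in Opti-MEM + 10% FBS, 2 h settle, then compound 24 h at 37 °C. Luminescence after 10 min with Amplite reagent.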
SMN2 splice up – increases expression of the SMN2 splice variant | HEK293 SMN2-luciferase splicing reporter, luminescence, 30-36 h | Potency, µM (titrated, usually from 46.1 µM), for inactives: at the highest dose activity change, positive = activation, hits mostly activators | 210,000 tested, 2.8% active | AID 1458; also: % of control where 0% means no effect; nearly all actives have a fitted effect of over 55% in size
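qHTS luciferase splicing reporter: luminescence rises when SMN2 exon 7 is included in transfected HEK293 cells. Compound exposure lasted 30-36 h at 37C, with 4.5 mM final sodium butyrate as control, followed by a ONE-Glo read.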
ELG1 genotoxic – inducers of genotoxicity in HEK293T ELG1-luciferase cells; HEK293T ELG1-luciferase reporter, luminescence, 16 h; Potency, µM (top dose mostly 46 µM), without a hit: top-dose activity change, positive = activation, usual class: activators; 330,000 tested, 1.3% active; AID 504466; also: % of control where 0% means no effect; nearly all actives have a fitted effect of over 60% in size
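After overnight (16 hr) compound treatment at 37 °C, ELG1-luciferase HEK293T cells were lysed with ONE-Glo; luminescence quantified 30 min later at room temperature.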
p53 reactivator – restores transcriptional activity of mutant p53. 320,000 tested, 0.063% active. AID 504706. Potency, µM (highest dose often 92.2 µM), without a hit: top-dose activity change, positive = activation, hits mostly activators. H1299 p53-A138V BP100-luciferase reporter, luminescence, 24 h; also: % of control where 0% means no effect; nearly all actives have a fitted effect of over 45% in size
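H1299 (p53-null), stable ts p53-A138V + BP100-Luc; 1000 cells/well, Opti-MEM/10% FBS; cpd 4 pt, 1:5; 24 h, 37 deg C, 5% CO2; detection reagent 10 min RT; luminescence.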
* = called active by the depositor; ? = inconclusive; / = not tested or not shown; [ ] = dose if it differs, or a comment. Calls follow the shape of the dose curve; as a rule, active = well fitted curve in the direction sought with a large enough effect; inconclusive = small, poorly fitted or top-dose-only effect, or another doubt; inactive = no such curve, though single readings can be large; an effect the other way counts as inactive or inconclusive. Potency is read from the fitted curve at half-maximal effect.

SMILES	FLuc counter	Rab9 prom act	NPC1 prom act	SMN2 splice up	ELG1 genotoxic	p53 reactivator
CCCN1Cc2cccc(C(=O)Nc3ccc(CN4CCCC4)cc3)c2C1=O	16.9µM*	-16.8%	0.4%	-2.2%	1.3%	9.2%
Cc1c(NC(=O)CC(C)C)cccc1-c1nc2cccnc2s1	-5.6%	/	/	/	/	/
O=C(NCC(c1ccc(Cl)cc1)N1CCCCC1)c1ccc(F)cc1 (centres undefined)	3.8%	/	/	/	/	/
CCCN1CCC(=O)N(CCSc2ccccc2)CC1	?	3.55µM*	2.82µM*	/	?	/
Cn1c(C(=O)O)c(CC(=O)Nc2ccc3c(c2)OCCO3)c2ccccc21	19µM*	4.6%	-0.6%	-35.0%	?	?
Cc1cc(C)nc(NN2C(=O)/C(=C/c3ccccc3)SC2=S)n1	-1.2%	1.7%	1.0%	-14.2%	1.1%	1.1%
Cc1occc1C(=O)N/N=C/c1ccc2c(c1)OCO2	3.79µM*	0.355µM*	0.501µM*	/	?	10.5%
O=c1[nH]c2ccccc2nc1Cc1ccc(Cl)cc1	1.1%	-0.8%	-2.8%	/	3.5%	1.3%
c1ccc(-c2cnc(-c3ccc(-c4ncc(-c5ccccc5)o4)cc3)o2)cc1	/	/	/	21.5%[9.22 µM]	/	/
N/C(=N/OC(=O)c1cccc([N+](=O)[O-])c1)c1cccc([N+](=O)[O-])c1	?	11.8%	14.6%	0.4%	8.4%	23.0%
COc1ccc(CC(=O)NCC(=O)N=Nc2c(O)[nH]c3ccccc23)cc1	1.9%	5.9%	2.3%	/	1.1%[9.26 µM]	-6.3%
CCCCNC(=S)NNC(=O)c1cc(-c2cccnc2)nc2ccccc12	15.1µM*	0.3%	-2.0%	/	-0.2%	-1.3%
NC(=NCc1ccccc1)NC(=O)c1nc(Cl)c(N)nc1N	/	7.0%[46.1 µM]	?	-6.1%	/	/
Cc1ccnc(NC(=O)c2sc3cc(Cl)ccc3c2Cl)c1	0.601µM*	0.631µM*	0.126µM*	6.31µM*	2.91µM*	?
Fc1ccc(C(CCCn2nnc(-c3cccnc3)n2)c2ccc(F)cc2)cc1	-0.8%	4.7%	-0.3%	/	-10.3%	-2.1%
COc1ccc(/C=N/n2cnnc2SCc2ccccc2)cc1	?	-9.0%	-3.0%	-4.3%	0.7%	5.5%
Cc1cccc(NC(=O)c2cnc3sccn3c2=O)c1C	2.69µM*	1.12µM*	?	5.62µM*	4.11µM*	10.6%
O=C(Nc1ccc2c(c1)oc1ccccc12)c1cccnc1	6.01µM*	?	?	5.7%	15.9%	4.7%
C=CCOc1ccc(C(=O)/C=C2/C(=O)Nc3ccccc32)cc1	1.51µM*	-1.6%	-4.3%	/	16.1%	8.7%
O=C(COc1ccc(Br)cc1Cl)NC1CCCCC1	3.01µM*	1.41µM*	2.82µM*	?	?	?
O=C(NCCCNC(=O)c1cc(Cl)ccc1Cl)c1ccco1	2.0%	2.4%	1.5%	/	-3.7%	5.9%
CCOc1cc(/C=N/NC(=O)c2ccc3c(c2)OCCO3)cc(Br)c1O	21.3µM*	12.6%	8.8%	/	10.4%	18.9%
Cc1[nH]n(-c2cccc(Cl)c2)c(=O)c1C=NC12CN3CN(CN(C3)C1)C2	-1.3%	2.4%	-0.5%	-7.2%	1.0%	1.4%
Cc1ccc(NC(=O)c2cc(C)n(-c3ccccc3)c2C)cc1	0.0536µM*	?	-2.4%	-93.7%	0.231µM*	4.0%
CCC(=O)N1c2ccccc2CC1C(=O)NCCc1ccc(SC)cc1 (centres undefined)	-2.4%	/	/	/	/	/
SMILES	FLuc counter	Rab9 prom act	NPC1 prom act	SMN2 splice up	ELG1 genotoxic	p53 reactivator
O=C1NC(=O)/C(=C\c2ccc(OCc3cccc(C(=O)O)c3)c(Cl)c2)N1	0.601µM*	2.24µM*	?	11.2µM*	-3.4%	-10.3%
Nc1ccc(-c2cnc(-c3ccc(N)cc3)nc2)cc1	3.38µM*	1.58µM*	1.12µM*	3.55µM*	?	17.0%
CC(=O)c1sc(Nc2cccc(C)c2)nc1C	21.3µM*	?	20.0%	?	?	2.4%
Cc1cc(C)c2c(CC(=O)Nc3ccccc3C(F)(F)F)coc2c1	-2.5%	/	/	9.9%	/	/
CCn1nc(C)c(/C=N/NC(=O)c2ccoc2C)c1C	12µM*	?	1.58µM*	?	?	3.0%
COc1cccc(/C=N/NC(=O)C(=O)N2CCCC2)c1OC	-12.1%	2.7%	-1.1%	-0.5%	-0.5%	25.9%
COc1cc(C(=O)Nc2scc(-c3ccc(Br)cc3)c2C(=O)O)cc(OC)c1OC	-1.9%	6.7%	-5.9%	/	-8.8%	8.6%
CC(C)CN(CCNC(=O)c1cc(-c2cccs2)nc2ccccc12)CC(C)C	0.9%	/	/	2.3%	/	/
Cc1cc(C)cc(NC(=S)N2CCC(NC(=O)c3ccco3)CC2)c1	0.1%	-0.1%	-0.5%	/	-0.6%	2.4%
COCCCn1nnnc1SCC(=O)Nc1ccc2c(c1)OCCO2	-9.4%	-1.3%	-0.8%	/	3.2%	1.5%
Cc1c(C(=O)OCC(=O)N2C(C)CCCC2C)oc2ccccc12 (centres undefined)	16.9µM*	?	?	/	?	6.7%
COc1cccc(-c2nc3ccc(C(=O)N4CCCC(O)C4)cc3o2)c1 (centres undefined)	15.1µM*	3.55µM*	3.98µM*	/	?	?
O=C(CNS(=O)(=O)c1ccccc1)N1CCc2ccccc2C1	?	?	?	/	15.0%	15.8%
CCc1ccc(NC2=CC(=O)C(=O)c3ccccc32)cc1	10.7µM*	-4.4%	1.3%	/	-5.8%	-19.7%
CCc1ccccc1NC1=NCC(=O)N1Cc1ccc2c(c1)OCO2	-0.3%	0.7%	-2.3%	9.4%	1.1%	-7.1%
CCCN1C(=O)C2(c3ccccc31)c1c(oc3ccccc3c1=O)C(=O)N2CCCOC(C)C (centres undefined)	-6.6%	/	/	-2.0%	/	/
COc1cc(CNc2ccc(NC(C)=O)cc2)ccc1OCc1ccccc1C	15.1µM*	?	13.3%	14.9%	?	27.2%
COc1ccc(C(=O)N/N=C/c2ccc(OC)c(COc3ccc(F)cc3F)c2)cc1	-3.3%	-4.1%	-3.6%	/	-16.3%	-17.6%
Cc1cccc2nc(CSc3ncccc3C(=O)O)cn12	26.9µM*	1.5%	-2.9%	3.2%	4.5%	9.2%
Cc1ccccc1-c1nc(CS(=O)(=O)CC(=O)NCCN2CCCC2)c(C)o1	0.9%	-1.8%	-3.6%	/	3.0%	2.3%
O=C(CNC(=O)c1cccs1)N/N=C/c1c(F)cccc1Cl	21.3µM*	16.3%	13.2%	/	?	0.3%
CCCC(=O)Nc1sc2c(c1C(=O)Nc1ccccn1)CCCC2	4.2%	-7.6%	1.2%	/	-4.6%	-3.3%

Source: PubChem BioAssay (National Center for Advancing Translational Sciences (NCATS))
